# Test results: PubChem BioAssay (EPA / NIEHS)
# The source made the active and inactive calls. How the source made its calls: active means hit-call score of the fitted dose curve at least 0.9, where 1 is the maximum; inactive means score below 0.9.
# Experiments:
# Conditions in all cases: mRNA level, 48 h; actives raise or lower the signal
# [1] = read-out: catalase (CAT), CAT (gene 847); assay: LTEA_HepaRG_CAT: Life Technologies and Expression Analysis (LTEA) Assay for catalase (CAT) using HepaRG (AID 2283452)
# Procedure, shortened: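 HepaRG cells in serum-free induction medium, 0.5% DMSO vehicle, exposed 48 h in duplicate over 8 half-log concentrations from 100 uM. CAT mRNA measured by qRT-PCR, normalized to ACTB, GAPDH, POLR2A; bidirectional fit versus DMSO.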
# [2] = read-out: flavin-containing dimethylaniline monooxygenases 3 (FMO3), FMO3 (gene 2328); assay: LTEA_HepaRG_FMO3: Life Technologies and Expression Analysis (LTEA) Assay for flavin-containing dimethylaniline monooxygenases 3 (FMO3) using HepaRG (AID 2283453)
# Procedure, shortened: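 Differentiated HepaRG cells in serum-free induction medium, exposed 48 h in duplicate to 8 half-log concentrations up to 100 uM in 0.5% DMSO. FMO3 mRNA by qRT-PCR, normalized to ACTB, GAPDH, POLR2A; bidirectional fit vs DMSO.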
# [3] = read-out: Cytochrome P450 (CYP1A1), CYP1A1 (gene 1543); assay: LTEA_HepaRG_CYP1A1: Life Technologies and Expression Analysis (LTEA) Assay for Cytochrome P450 (CYP1A1) using HepaRG (AID 2283454)
# Procedure, shortened: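 CYP1A1 transcript levels measured by Fluidigm qRT-PCR against three housekeeping genes, 48 h after chemical dosing of human HepaRG cells (highest concentration 100 uM, half-log steps, 0.5% DMSO vehicle). Gain or loss of signal fitted relative to DMSO.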
# [4] = read-out: CFLAR gene, CFLAR (gene 8837); assay: LTEA_HepaRG_CFLAR: Life Technologies and Expression Analysis (LTEA) Assay for CFLAR gene using HepaRG (AID 2283455)
# Procedure, shortened: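 Differentiated HepaRG cells in serum-free induction medium were exposed 48 h in duplicate to eight half-log concentrations up to 100 uM in 0.5% DMSO; mRNA measured by TaqMan qRT-PCR, normalized to ACTB, GAPDH, POLR2A; bidirectional fitting versus DMSO.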
# [5] = read-out: Forkhead box O1 (FOXO1), FOXO1 (gene 2308); assay: LTEA_HepaRG_FOXO1: Life Technologies and Expression Analysis (LTEA) Assay for Forkhead box O1 (FOXO1) using HepaRG (AID 2283456)
# Procedure, shortened: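 Differentiated HepaRG cells, in serum-free induction medium with 0.5% DMSO, exposed 48 h in duplicate to 8-point half-log series from 100 uM. FOXO1 mRNA measured by TaqMan qRT-PCR, normalized to ACTB, GAPDH, POLR2A; bidirectional fit versus DMSO.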
# [6] = read-out: growth arrest and DNA damage 45 (GADD45A), GADD45A (gene 1647); assay: LTEA_HepaRG_GADD45A: Life Technologies and Expression Analysis (LTEA) Assay for growth arrest and DNA damage 45 (GADD45A) using HepaRG (AID 2283458)
# Procedure, shortened: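 Differentiated HepaRG cells exposed 48 h in serum-free induction medium to 8 concentrations, top 100 uM in half-log steps, 0.5% DMSO. GADD45A mRNA quantified by qRT-PCR, normalized to ACTB, GAPDH and POLR2A; bidirectional fit versus DMSO.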
# [7] = read-out: Forkhead box O3 (FOXO3), FOXO3 (gene 2309); assay: LTEA_HepaRG_FOXO3: Life Technologies and Expression Analysis (LTEA) Assay for Forkhead box O3 (FOXO3) using HepaRG (AID 2283459)
# Procedure, shortened: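 Differentiated human HepaRG cells, 48 h post-plating, exposed in duplicate for 48 h in serum-free induction medium; 8-point half-log series from 100 uM in 0.5% DMSO. FOXO3 mRNA by TaqMan qRT-PCR, normalized to ACTB/GAPDH/POLR2A; bidirectional fit versus DMSO.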
# [8] = read-out: ABC Transporter (ABCB1), ABCB1 (gene 5243); assay: LTEA_HepaRG_ABCB1: Life Technologies and Expression Analysis (LTEA) Assay for ABC Transporter (ABCB1) using HepaRG (AID 2283460)
# Procedure, shortened: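 HepaRG cells exposed in duplicate for 48 h in serum-free induction medium to eight half-log concentrations up to 100 uM in 0.5% DMSO. ABCB1 mRNA quantified by qRT-PCR, normalised to ACTB, GAPDH and POLR2A; fitted bidirectionally versus DMSO.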
# [9] = read-out: growth arrest and DNA damage 45 (GADD45B), GADD45B (gene 4616); assay: LTEA_HepaRG_GADD45B: Life Technologies and Expression Analysis (LTEA) Assay for growth arrest and DNA damage 45 (GADD45B) using HepaRG (AID 2283461)
# Procedure, shortened: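 Transcript level quantified by Fluidigm TaqMan qRT-PCR with three housekeeping genes for normalization, analyzed for up- or down-regulation against 0.5% DMSO. HepaRG cultures dosed 48 h at eight half-log concentrations up to 100 uM, duplicates.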
# [10] = read-out: ABC Transporter (ABCC3), ABCC3 (gene 8714); assay: LTEA_HepaRG_ABCC3: Life Technologies and Expression Analysis (LTEA) Assay for ABC Transporter (ABCC3) using HepaRG (AID 2283462)
# Procedure, shortened: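 Transcript level by TaqMan qRT-PCR, normalised to three housekeeping genes, fitted in both directions relative to vehicle. Chemicals tested in duplicate at eight half-log concentrations up to 100 uM for 48 h on HepaRG cells (0.5% DMSO).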
# [11] = read-out: ABC Transporter (ABCB11), ABCB11 (gene 8647); assay: LTEA_HepaRG_ABCB11: Life Technologies and Expression Analysis (LTEA) Assay for ABC Transporter (ABCB11) using HepaRG (AID 2283463)
# Procedure, shortened: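 Differentiated human HepaRG cells in serum-free induction medium, dosed in duplicate for 48 h. Eight-point half-log series from 100 uM in 0.5% DMSO; ABCB11 mRNA by qRT-PCR, normalized to ACTB, GAPDH, POLR2A, fitted bidirectionally versus DMSO.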
# [12] = read-out: ABC Transporter (ABCC2), ABCC2 (gene 1244); assay: LTEA_HepaRG_ABCC2: Life Technologies and Expression Analysis (LTEA) Assay for ABC Transporter (ABCC2) using HepaRG (AID 2283464)
# Procedure, shortened: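 Endpoint is ABCC2 transcript level from qRT-PCR, normalized to three housekeeping genes and fitted bidirectionally relative to DMSO. Human HepaRG cells received test chemical for 48 h at up to 100 uM (8 points, half-log steps, 0.5% DMSO), duplicate wells.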
# [13] = read-out: Broad substrate specificity ATP-binding cassette transporter ABCG2 (Homo sapiens) (UniProt Q9UNQ0); assay: LTEA_HepaRG_ABCG2: Life Technologies and Expression Analysis (LTEA) Assay for ABC Transporter (ABCG2) using HepaRG (AID 2283465)
# Procedure, shortened: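 Differentiated HepaRG cells were exposed for 48 h in serum-free induction medium to 8 half-log concentrations, top 100 uM, in 0.5% DMSO. ABCG2 mRNA was measured by qRT-PCR, normalized to ACTB, GAPDH and POLR2A, with bidirectional fitting versus DMSO.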
# [14] = read-out: ATP-citrate lyase (ACLY), ACLY (gene 47); assay: LTEA_HepaRG_ACLY: Life Technologies and Expression Analysis (LTEA) Assay for ATP-citrate lyase (ACLY) using HepaRG (AID 2283466)
# Procedure, shortened: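 Differentiated HepaRG cells exposed 48 h in serum-free induction medium to eight half-log concentrations up to 100 uM in 0.5% DMSO, duplicates. Transcript measured by Fluidigm TaqMan qRT-PCR, normalized to ACTB, GAPDH, POLR2A; bidirectional fit versus DMSO.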
# [15] = read-out: Peroxisomal acyl-coenzyme A oxidase 1 (ACOX1) gene, ACOX1 (gene 51); assay: LTEA_HepaRG_ACOX1: Life Technologies and Expression Analysis (LTEA) Assay for Peroxisomal acyl-coenzyme A oxidase 1 (ACOX1) gene using HepaRG (AID 2283467)
# Procedure, shortened: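 HepaRG cells, plated 48 h then switched to serum-free induction medium, were exposed in duplicate for 48 h to 8-point half-log concentrations up to 100 uM in 0.5% DMSO. ACOX1 mRNA was measured by qRT-PCR, normalized to ACTB/GAPDH/POLR2A, and fitted bidirectionally versus DMSO.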
# [16] = read-out: Alkaline Phosphatase, Placental (ALPP) gene, ALPP (gene 250); assay: LTEA_HepaRG_ALPP: Life Technologies and Expression Analysis (LTEA) Assay for Alkaline Phosphatase, Placental (ALPP) gene using HepaRG (AID 2283468)
# Procedure, shortened: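 ALPP transcript level, measured by qRT-PCR and normalized to three housekeeping genes (ACTB, GAPDH, POLR2A), after 48 h dosing of differentiated HepaRG in serum-free induction medium. Top concentration 100 uM with half-log dilutions (8 points, 0.5% DMSO, duplicates); bidirectional fitting relative to DMSO.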
# [17] = read-out: Bcl-2 (BAD) gene, BAD (gene 572); assay: LTEA_HepaRG_BAD: Life Technologies and Expression Analysis (LTEA) Assay for Bcl-2 (BAD) gene using HepaRG (AID 2283469)
# Procedure, shortened: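 Differentiated HepaRG cells were exposed in duplicate in 0.5% DMSO for 48 h to eight-point half-log concentrations up to 100 uM. BAD mRNA was measured by Fluidigm TaqMan qRT-PCR, normalized to ACTB, GAPDH and POLR2A, and fitted bidirectionally against DMSO.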
# [18] = read-out: Bcl-2 (BAX) gene, BAX (gene 581); assay: LTEA_HepaRG_BAX: Life Technologies and Expression Analysis (LTEA) Assay for Bcl-2 (BAX) gene using HepaRG (AID 2283470)
# Procedure, shortened: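 Differentiated HepaRG cells exposed 48 h in serum-free induction medium, eight half-log concentrations from 100 uM, in duplicate, 0.5% DMSO vehicle. BAX mRNA by TaqMan qRT-PCR, normalised to ACTB, GAPDH and POLR2A.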
# [19] = read-out: adenosine kinase (ADK) gene, ADK (gene 132); assay: LTEA_HepaRG_ADK: Life Technologies and Expression Analysis (LTEA) Assay for adenosine kinase (ADK) gene using HepaRG (AID 2283471)
# Procedure, shortened: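 Read-out is ADK transcript level measured by qRT-PCR and normalised to three housekeeping genes. Cells are human HepaRG, dosed for 48 h at up to 100 uM in 0.5% DMSO. Gain or loss of signal is fitted against DMSO controls.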
# Chain of Broad substrate specificity ATP-binding cassette transporter ABCG2 (Homo sapiens) (Q9UNQ0 whole entry, looked up): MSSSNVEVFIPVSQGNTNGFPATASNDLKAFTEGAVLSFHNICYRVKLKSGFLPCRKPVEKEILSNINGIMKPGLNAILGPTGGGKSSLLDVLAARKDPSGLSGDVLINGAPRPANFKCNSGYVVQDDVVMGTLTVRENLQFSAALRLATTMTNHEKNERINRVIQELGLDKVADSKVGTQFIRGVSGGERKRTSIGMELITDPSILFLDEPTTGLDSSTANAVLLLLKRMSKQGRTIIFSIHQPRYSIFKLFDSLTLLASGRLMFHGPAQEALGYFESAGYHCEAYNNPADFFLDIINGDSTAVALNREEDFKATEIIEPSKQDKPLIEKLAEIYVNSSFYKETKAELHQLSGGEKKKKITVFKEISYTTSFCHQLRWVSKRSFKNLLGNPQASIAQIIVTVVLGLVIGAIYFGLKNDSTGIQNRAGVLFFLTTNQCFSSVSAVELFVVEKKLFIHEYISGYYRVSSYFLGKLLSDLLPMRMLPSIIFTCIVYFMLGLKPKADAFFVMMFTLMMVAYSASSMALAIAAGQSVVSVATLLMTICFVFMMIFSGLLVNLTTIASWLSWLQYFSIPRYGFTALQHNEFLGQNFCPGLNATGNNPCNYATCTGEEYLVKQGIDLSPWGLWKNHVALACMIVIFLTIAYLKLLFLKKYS
compound,measurement,setting,value
COC(=O)c1ccccc1N,outcome,[1],inactive
same,outcome,[2],inactive
same,outcome,[3],inactive
same,outcome,[4],inactive
same,outcome,[5],inactive
same,outcome,[6],inactive
same,outcome,[7],inactive
same,outcome,[8],inactive
same,outcome,[9],inactive
same,outcome,[10],inactive
same,outcome,[11],inactive
same,outcome,[12],inactive
same,outcome,[13],inactive
same,outcome,[14],inactive
same,outcome,[15],inactive
same,outcome,[16],inactive
same,outcome,[17],inactive
same,outcome,[18],inactive
same,outcome,[19],inactive
CCCSC(=O)N(CCC)CCC,outcome,[1],inactive
same,outcome,[2],inactive
same,AC50,[3],50 µM (active)
same,outcome,[4],inactive
same,outcome,[5],inactive
same,outcome,[6],inactive
same,outcome,[7],inactive
same,outcome,[8],inactive
same,outcome,[9],inactive
same,outcome,[10],inactive
same,outcome,[11],inactive
same,outcome,[12],inactive
same,outcome,[13],inactive
same,outcome,[14],inactive
same,outcome,[15],inactive
same,outcome,[16],inactive
same,outcome,[17],inactive
same,outcome,[18],inactive
same,outcome,[19],inactive
O=C(N[C@H](c1ccccc1)[C@@H]1CN2CCC1CC2)c1c(Cl)ccc(C(F)(F)F)c1Cl,AC50,[1],68.5 µM (active)
same,AC50,[2],65.9 µM (active)
same,AC50,[3],11 µM (active)
same,AC50,[4],82.4 µM (active)
same,AC50,[5],74.5 µM (active)
same,AC50,[6],46.2 µM (active)
same,outcome,[7],inactive
same,AC50,[8],13.5 µM (active)
same,AC50,[9],46.2 µM (active)
same,AC50,[10],36.3 µM (active)
same,outcome,[11],inactive
same,AC50,[12],71.8 µM (active)
same,outcome,[13],inactive
same,AC50,[14],78.7 µM (active)
same,AC50,[15],70.3 µM (active)
same,AC50,[16],11.8 µM (active)
same,outcome,[17],inactive
same,AC50,[18],75.3 µM (active)
same,AC50,[19],58 µM (active)
CC(O)CCO (stereo not drawn),outcome,[1],inactive
same,outcome,[2],inactive
same,outcome,[3],inactive
same,outcome,[4],inactive
same,outcome,[5],inactive
same,outcome,[6],inactive
same,outcome,[7],inactive
same,outcome,[8],inactive
same,outcome,[9],inactive
same,outcome,[10],inactive
same,outcome,[11],inactive
same,outcome,[12],inactive
same,outcome,[13],inactive
same,outcome,[14],inactive
same,outcome,[15],inactive
same,outcome,[16],inactive
same,outcome,[17],inactive
same,outcome,[18],inactive
same,outcome,[19],inactive
Clc1ccc(Cl)c(Cl)c1,outcome,[1],inactive
same,outcome,[2],inactive
same,outcome,[3],inactive
same,AC50,[4],50 µM (active)
same,outcome,[5],inactive
same,AC50,[6],9.92 µM (active)
same,outcome,[7],inactive
same,outcome,[8],inactive
same,outcome,[9],inactive
same,outcome,[10],inactive
same,AC50,[11],50 µM (active)
same,outcome,[12],inactive
same,outcome,[13],inactive
same,outcome,[14],inactive
same,outcome,[15],inactive
same,AC50,[16],9.92 µM (active)
same,outcome,[17],inactive
same,outcome,[18],inactive
same,outcome,[19],inactive
CN(C)C(=O)Nc1ccc(Cl)cc1,outcome,[1],inactive
same,outcome,[2],inactive
same,AC50,[3],38 µM (active)
same,outcome,[4],inactive
same,outcome,[5],inactive
same,outcome,[6],inactive
same,outcome,[7],inactive
same,outcome,[8],inactive
same,outcome,[9],inactive
same,outcome,[10],inactive
same,outcome,[11],inactive
same,outcome,[12],inactive
same,outcome,[13],inactive
same,outcome,[14],inactive
same,outcome,[15],inactive
same,outcome,[16],inactive
same,outcome,[17],inactive
same,outcome,[18],inactive
same,outcome,[19],inactive
c1ccc2c(c1)-c1cccc3cccc-2c13,outcome,[1],inactive
same,outcome,[2],inactive
same,AC50,[3],33.3 µM (active)
same,outcome,[4],inactive
same,outcome,[5],inactive
same,outcome,[6],inactive
same,outcome,[7],inactive
same,outcome,[8],inactive
same,outcome,[9],inactive
same,outcome,[10],inactive
same,outcome,[11],inactive
same,outcome,[12],inactive
same,outcome,[13],inactive
same,outcome,[14],inactive
same,outcome,[15],inactive
same,outcome,[16],inactive
same,outcome,[17],inactive
same,outcome,[18],inactive
same,outcome,[19],inactive
